Laboratory results: PubChem BioAssay (NCI)
Where “and” joins values, the source holds several entries; their conditions need not be identical. Equal values may be shown once. Compounds without any hit were thinned out: in the full panel of roughly 83,000, 20% have a hit.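 The endpoint reported here, percent growth, reads 100 for growth as untreated, 0 for no net growth and -100 for all cells dead.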 Values without a mark were called inactive. Calls of active or inactive are those of the source. The calls were made as follows: active = growth percent below 10; inactive = the rest.

Each molecule was assayed on MDA-MB-468 breast (assay: NCI-60 one-dose screen, 48 h (100 = growth as untreated, 0 = no growth, -100 = all killed)). Conditions: 10 µM unless noted.
In the case of `CC(=O)c1cc(Br)ccc1O`, the growth is reported as 103%. With `COc1ccc2nc3ccccc3c(NCc3ccc(F)cc3)c2c1` the growth was -23.9% (active). `NC1=NC(c2ccccc2OS(=O)(=O)c2ccc(Br)cc2)n2c(nc3ccccc32)N1` (stereo not given) gave a growth of 104%. `Cc1cc(C(=C2C=CC(=Nc3ccccc3)C=C2)c2ccc(Nc3ccccc3)cc2)ccc1N` was tested, and the growth was -84.2% (active). Work on `Cc1ccc(CS/C(=C\c2ccc([N+](=O)[O-])cc2)C(=O)c2ccc(F)cc2)cc1` yielded a growth of 81.1%. `Cc1c2cnccc2c(C)c2c1oc1ccccc12` gave a growth of 82.6%. In the case of `N#CC1CCc2c(c(-c3cn[nH]c3C(F)(F)F)nc3c(F)cc4[nH]ncc4c23)C1` (stereo not given), the growth is reported as -6.53% (active). With `c1cc(C2CCCCC2)ccc1OCCCCCCN1CCNCC1` the growth was 1.63% (active). In the case of `CCOc1ccc(N=C(C)Nc2ccc(OCC)cc2)cc1`, the growth is reported as 116%. For `O=C(Cn1nnc2ccccc21)N/N=C/c1c[nH]c2ccccc12`, the growth was 34.5%. `O=Nc1ccc(NO)c2ccccc12` showed a growth of 73.7%. With `CCOc1ccc(I)cc1` the growth was 105%. For `Cc1nc(C)c(C)nc1C`, the growth was 106%. With `CCCCCCCC(=O)SCC/C=C/[C@@H]1CC(=O)NCc2nc(cs2)C2=N[C@@](C)(CS2)C(=O)N[C@@H](C(C)C)C(=O)N1` the growth was 40.7%. For `N#CC1=C(N)Oc2c(sc3c(Br)cccc23)C1c1ccc(Br)cc1` (stereo not given), the growth was 12.1%. With `O=C(C(=Cc1ccccc1)C(=O)c1ccccc1)c1ccccc1` the growth was 63.4% and 89.4%. `CCOC(=O)c1c(Nc2ccccc2)nn2c(N)c(C#N)c(-c3ccccc3)nc12` was tested, and the growth was 62.4%. `O=C(NCc1ccco1)Nc1cccc2c(NC(=O)NCc3ccco3)cccc12` was tested, and the growth was 85.7% [100 µM]. `CC(C)NCCCCCNc1cc(O)cc2cccnc12` was tested, and the growth was 18.6%. In the case of `COc1cc(OC)c2c(c1Cl)O[C@]1(C2=O)C(OCc2ccccc2)=CC(=O)C[C@H]1C`, the growth is reported as -4.52% (active). For `COc1ccc(-c2cnc3c(-c4cccc5ncccc45)cnn3c2)cc1`, the growth was 57.1%. With `COc1ccc(C2CC(c3cccs3)=NN2c2ccc(S(N)(=O)=O)cc2)cc1` (stereo not given) the growth was 8.49% (active). Molecule `O=C1C=CN2C(=O)CC=CC2[C@@H]1O` (stereo not given in full) has a growth of 110%. In the case of `Cc1cc(C(C)(C)C)cc(C)c1CC1=NCCN1`, the growth is reported as 93.5%. With `CCC1=C(c2ccc(OC)cc2)C(C)(C)Oc2c1ccc(O)c2CN1CCCC1` the growth was -45.1% (active). Work on `COc1ccc(OC)c([N+](=O)[O-])c1C(=O)CNC(C)=O` yielded a growth of 98%. Work on `CCCC1(c2ccccc2)NC(=O)NC1=O` (stereo not given) yielded a growth of 104%. `C=C(C)[C@@H]1C/C=C(/C=O)CC[C@@H]2O[C@@]2(C)CC/C=C(\C)CC1` gave a growth of 118%. For `CC1=C(C(=O)Nc2ccccc2)C(c2ccc3c(c2)OCO3)NC(=S)N1` (stereo not given), the growth was 108%. Work on `COc1ccc(C(=O)c2cc(OC)c(OC)c(OC)c2)cc1/C=C/C(=O)c1ccc(O)cc1` yielded a growth of 34.3%. `O=C1[C@H]2Cc3c([nH]c4ccccc34)[C@@H](c3ccc(Br)cc3)N2C(=O)CN1C1CCN(CC2CCCCC2)CC1` was tested, and the growth was -84.6% (active). Work on `COc1cc(C2NC(c3ccc(Cl)cc3)C(C)/C(=N/NC(N)=S)C2C)cc(OC)c1OC` (stereo not given) yielded a growth of 88%. In the case of `O=C1NC(SCc2ccc(F)cc2)=N/C1=C/c1cccc(OCc2ccc(Cl)cc2)c1`, the growth is reported as 62.9%. For `C[C@H](c1nc2ccc(N)cc2[nH]1)[C@H]1CC[C@H]2[C@@H]3CCC4=CC(=O)CC[C@]4(C)[C@H]3CC[C@]12C`, the growth was 68.1%. In the case of `CCc1ccc(C2=C(O)C(=O)C(c3ccc(CC)cc3)=C(O)C2=O)cc1`, the growth is reported as -2.72% (active). For `C#CC[C@@H]1C[C@]2(C)[C@H]3CC=C4[C@H]5[C@@H](C)[C@H](C)CC[C@]5(C(=O)NCCCCN)CC[C@@]4(C)[C@]3(C)CC[C@H]2C(C)(C)[C@H]1OC(C)=O`, the growth was 81%. Work on `COc1ccc(-c2cc(-c3ccc(OC)cc3)c3sc(=O)[nH]c3n2)cc1` yielded a growth of 96.4%. For `Cc1onc(-c2ccccc2Cl)c1C(=O)Cl`, the growth was 104%. `COc1ccc(C(OCC2OC(n3ccc(NC(=O)c4ccccc4)nc3=O)C(O)C2O)(c2ccccc2)c2ccccc2)cc1` (stereo not given) showed a growth of 45.9%. In the case of `COc1ccccc1NC(=O)N=Nc1c(O)[nH]c2ccccc12`, the growth is reported as 86.1%.
